# Laboratory results from PubChem BioAssay AID743466 (Vanderbilt Specialized Chemistry Center, 2014).
# Target: Metabotropic glutamate receptor 4 (Homo sapiens) (UniProt Q14833)
# Assay: agonist response potentiation at mGlu4 receptor – cell-based, GIRK thallium flux, mechanism study for group III mGlu PAM project, late-stage follow-up (AID 743466)
# Conditions: mGlu4/GIRK cells, glutamate CRC fold shift, at 10 µM, stronger effect = higher value
# Sequence of Metabotropic glutamate receptor 4 (Homo sapiens) (Q14833 whole entry, looked up): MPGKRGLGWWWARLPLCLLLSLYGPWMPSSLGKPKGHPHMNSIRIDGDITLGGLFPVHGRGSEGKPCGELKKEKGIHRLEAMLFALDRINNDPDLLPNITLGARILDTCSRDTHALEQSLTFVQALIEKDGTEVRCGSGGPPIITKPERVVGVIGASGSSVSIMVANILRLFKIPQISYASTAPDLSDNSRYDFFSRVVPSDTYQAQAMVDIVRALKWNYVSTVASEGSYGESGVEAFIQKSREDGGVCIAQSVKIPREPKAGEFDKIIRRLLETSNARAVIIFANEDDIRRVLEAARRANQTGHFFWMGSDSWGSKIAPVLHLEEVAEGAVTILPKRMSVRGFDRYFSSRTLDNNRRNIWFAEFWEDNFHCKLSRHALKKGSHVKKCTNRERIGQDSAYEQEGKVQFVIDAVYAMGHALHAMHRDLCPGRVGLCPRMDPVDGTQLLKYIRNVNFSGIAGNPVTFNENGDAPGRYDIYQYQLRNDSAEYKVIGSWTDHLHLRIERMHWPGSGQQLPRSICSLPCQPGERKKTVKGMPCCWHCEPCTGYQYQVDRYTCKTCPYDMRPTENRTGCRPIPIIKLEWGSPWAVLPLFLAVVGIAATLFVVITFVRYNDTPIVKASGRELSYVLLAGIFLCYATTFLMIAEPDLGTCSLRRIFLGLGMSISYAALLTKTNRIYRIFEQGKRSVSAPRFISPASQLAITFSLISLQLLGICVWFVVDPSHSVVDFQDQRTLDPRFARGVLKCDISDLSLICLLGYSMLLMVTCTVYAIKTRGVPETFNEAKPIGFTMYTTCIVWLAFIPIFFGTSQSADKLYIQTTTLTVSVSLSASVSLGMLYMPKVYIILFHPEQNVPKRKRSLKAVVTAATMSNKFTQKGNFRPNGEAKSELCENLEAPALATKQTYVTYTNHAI
smiles,measurement,value
COC(=O)c1ccc(-n2c(C)cc(C(=O)CSc3ccc(NC(C)=O)cc3)c2C)cc1,fold shift,1.84
